Assay: binders from COS7 lysate, DM2A8 probe, primary screen, torsin A project, cell lysate, small-molecule microarray, fluorescence 635/667 (AID 1065)
Conditions: higher = more signal, COS7 lysate expressing mutant human TOR1A

| SMILES | composite z-score |
| --- | --- |
| O=C1c2ccccc2[C@](Cc2ccccc2I)(C(=O)O)[C@H](c2ccc(CO)cc2)N1Cc1ccccc1C(F)(F)F | 0.17 |
| C=CCN1C(=O)[C@@]2(O[C@@H](CCO)[C@H]([Si](C)(C)c3ccc(OC)cc3)[C@H]2C)c2cc(NC(C)=O)ccc21 | 0.299 |
| O=C1O[C@@H](c2ccccc2)[C@@H](c2ccccc2)N2[C@@H](c3ccc(O)cc3)[C@]3(C(=O)Nc4ccccc43)[C@@H](C(=O)NC[C@H](O)c3ccccc3)[C@H]12 | 0.606 |
| C=C(CCCC)C(=O)CC[C@@H](OC(=O)c1ccccc1-c1ccccc1C(=O)O)c1ccc(CO)o1 | -0.141 |
| COCCOC(=O)N1C(=O)[C@@]2(c3cc(C#CCCO)ccc31)[C@H](c1ccc(O)cc1)N1[C@H](c3ccccc3)[C@H](c3ccccc3)OC(=O)[C@H]1[C@@H]2C(=O)N1CCCCCCC1 | 1.07 |
| O=C(NCC(O)CO)[C@]1(CCS(=O)(=O)c2ccccc2)N=C(c2ccc(OCCCO)cc2)O[C@@H]1c1ccccc1 (stereo not given in full) | 1.87 |
| CC(C)NC(=O)[C@@H]1c2ccccc2C(=O)N(C2CCCCC2)[C@H]1c1ccc(CO)cc1 | 0.562 |
| CCOC(=O)C=Cc1cccc(OC)c1O | 0.689 |
| NC(=O)NCC#Cc1ccc2c(c1)[C@]1(C(=O)N2)[C@H](C(=O)NC[C@H](O)c2ccccc2)[C@H]2C(=O)O[C@H](c3ccccc3)[C@H](c3ccccc3)N2[C@@H]1c1ccccc1OCCO | 0.0051 |
| CN1C(=O)C2C(C1=O)C1C=C(c3ccc(CO)cc3)C2C(C2CC2)N1Cc1cc2c(cc1Br)OCO2 (stereo not given) | 1.44 |
| O=C1OCCC/C=C\[C@H]2OC34C=CCN(Cn5nnc6ccccc65)C(=O)[C@H]3N(CCCO)C(=O)[C@@H]4C12 (stereo not given in full) | -0.652 |
| CC(C)N1C(=O)c2ccccc2[C@](C)(C(=O)NC2CC2)[C@@H]1c1ccc(CO)cc1 | 0.007 |
| O=C1C2C=CC(C(O)CCc3ccccc3)N(Nc3ccccc3)C2C(=O)N1c1ccccc1 (stereo not given) | 1.83 |
| O=C1O[C@H](c2ccccc2)[C@H](c2ccccc2)N2[C@H]1[C@@H](C(=O)N1CCCCCCC1)[C@]1(C(=O)Nc3ccc(C#CC4=CCCCC4)cc31)[C@H]2c1ccc(O)cc1 | 2.87 |
| CC(C)OC(=O)C1=CCC(c2cccc(Cl)c2)O1 (stereo not given) | -0.125 |
| C=CCN1C(=O)[C@@]2(O[C@@H](CCO)[C@H]([Si](C)(C)c3ccc(OC)cc3)[C@H]2C)c2cc(N3C(=O)COc4ccccc43)ccc21 | 0.28 |
| C=CCC(OC(C)=O)[C@@H]1[C@@H](N(Cc2ccc(-c3ccccc3)cc2)C(=O)c2ccc(C)cc2)c2cc(OCCCO)ccc2N1C(=O)c1ccc2ccccc2n1 (stereo not given in full) | 0.42 |
| COCCOC(=O)N1C(=O)[C@@]2(c3cc(C#CC4=CCCCC4)ccc31)[C@H](c1ccc(OCCO)cc1)N1[C@H](c3ccccc3)[C@H](c3ccccc3)OC(=O)[C@H]1[C@@H]2C(=O)Nc1nc2ccccc2s1 | 0.115 |

| SMILES | composite z-score |
| --- | --- |
| O=[N+]([O-])c1ccc(C[n+]2ccc(CCCO)cc2)o1 | 0.218 |
| C=C(C)[C@@H]1CC=C(C(O)C2C=CC3C(=O)N(Cc4ccccc4)C(=O)C3N2n2cnnc2)CC1 (stereo not given in full) | 0.271 |
| CCCNC(=O)[C@@]1(C)c2ccccc2C(=O)N(Cc2cc(F)cc(C(F)(F)F)c2)[C@H]1c1ccc(CO)cc1 | 1.04 |
| CO[C@H]1O[C@H](CO)[C@@H](OC(=O)Nc2cccc(F)c2)[C@H](OC(=O)Nc2ccccc2-c2ccccc2)[C@@H]1OC(=O)Nc1ccccc1-c1ccccc1 | 0.568 |
| CCOC(=O)N1C(c2ccc(OCCCO)cc2)=NC(C(=O)OC)N1C(=O)OCC (stereo not given) | 0.0754 |
| COCCCNC(=O)[C@@]1(Cc2ccccc2I)c2ccccc2C(=O)N(Cc2ccccc2)[C@H]1c1ccc(CO)cc1 | -0.785 |
| COc1ccc(C#Cc2ccc3c(c2)[C@]2(C(=O)N3)[C@H](C(=O)N3CCN(c4ncccn4)CC3)[C@H]3C(=O)O[C@H](c4ccccc4)[C@H](c4ccccc4)N3[C@@H]2c2ccc(O)cc2)cc1 | 0.308 |
| CN(C)CCCC[C@@H]1NC(=O)[C@@H]2C[C@H](C(=O)NCc3ccc(F)cc3)[C@H](c3cccc(OCCO)c3)N2C1=O | -0.114 |
| O=C1O[C@@H](c2ccccc2)[C@@H](c2ccccc2)N2[C@@H](c3ccc(O)cc3)[C@]3(C(=O)Nc4ccc(C#CCCO)cc43)[C@@H](C(=O)O)[C@H]12 | 0.489 |
| CC(C)NC(=O)[C@@]1(c2ccc([N+](=O)[O-])cc2)CC(=O)N(C(C)C)[C@@H]1c1ccc(CO)cc1 | -0.0946 |
| C=CCC(OC(C)=O)[C@@H]1[C@@H](N(Cc2ccc(-c3cccc(C(F)(F)F)c3)o2)C(=O)Cc2ccc(OC)cc2)c2cc(OCCCO)ccc2N1C(=O)Cc1ccc(OC)cc1 (stereo not given in full) | 0.185 |
| C[n+]1ccc2ccc(O)cc2c1 | 1.46 |
| C=C(CCCC)/C(=C/C[C@H](OC(C)=O)c1ccc(CO)o1)c1cc(C(=O)OC)ccc1OC | -0.296 |
| COCCOC(=O)N1C(=O)[C@@]2(c3cc(C#Cc4ccc(OC)cc4)ccc31)[C@H](c1ccc(OCCO)cc1)N1[C@H](c3ccccc3)[C@H](c3ccccc3)OC(=O)[C@H]1[C@@H]2C(=O)N1CCc2cc(OC)c(OC)cc2C1 | 0.514 |
| CC(C)C(O)C1C=CC2C(=O)N(C)C(=O)C2N1N1CCCCC1 (stereo not given) | -0.145 |
| CCN(CC)c1ccc(N2CC=CC34O[C@@H]5C=CCOC(=O)[C@@H]5[C@H]3C(=O)N(CCCCCO)[C@@H]4C2=O)cc1 (stereo not given in full) | 2.08 |
| Cc1cc(C)c(C(O)C2C=CC3C(=O)NC(=O)C3N2Nc2ccccn2)c(C)c1 (stereo not given) | 0.135 |
